# HTR5A ag = activates human HTR5A in OPRM1-OPRD1 agonist counter-screen; HTR5A agonist assay, luminescence, cell-based; activation, % at 9.3 µM; 0.61% of 340,000 active; P47898; AID 504692; in the data active = activation mostly above about 9.5%, no sharp cut-off; inactive = mostly below about 7.6%;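 also: 0% = cells with vehicle only and 100% = reference agonist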
# MOR-DOR inv ag = inverse agonists of human mu-delta opioid receptor heterodimerization. P35372+P41143. inhibition, % at 9.3 µM. cell-based MOR-DOR heterodimer luminescence, inverse agonism. 0.21% of 340,000 active; in the data active = inhibition above about 22%, passing the limit was not always enough;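 also: 0% = cells with DMSO and 100% = wells without cells with DMSO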
# Target sequence (P35372 whole entry, looked up): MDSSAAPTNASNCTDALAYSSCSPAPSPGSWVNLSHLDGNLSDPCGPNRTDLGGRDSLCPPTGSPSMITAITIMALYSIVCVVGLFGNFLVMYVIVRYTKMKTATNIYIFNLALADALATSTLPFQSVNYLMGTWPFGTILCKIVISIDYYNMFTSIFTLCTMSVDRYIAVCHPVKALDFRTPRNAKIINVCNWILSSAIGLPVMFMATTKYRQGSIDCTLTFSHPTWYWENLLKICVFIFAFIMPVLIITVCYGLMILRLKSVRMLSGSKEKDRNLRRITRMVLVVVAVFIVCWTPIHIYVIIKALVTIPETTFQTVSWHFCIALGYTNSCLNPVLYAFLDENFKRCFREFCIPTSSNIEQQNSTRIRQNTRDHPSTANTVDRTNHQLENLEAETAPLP
# Target sequence (P41143 whole entry, looked up): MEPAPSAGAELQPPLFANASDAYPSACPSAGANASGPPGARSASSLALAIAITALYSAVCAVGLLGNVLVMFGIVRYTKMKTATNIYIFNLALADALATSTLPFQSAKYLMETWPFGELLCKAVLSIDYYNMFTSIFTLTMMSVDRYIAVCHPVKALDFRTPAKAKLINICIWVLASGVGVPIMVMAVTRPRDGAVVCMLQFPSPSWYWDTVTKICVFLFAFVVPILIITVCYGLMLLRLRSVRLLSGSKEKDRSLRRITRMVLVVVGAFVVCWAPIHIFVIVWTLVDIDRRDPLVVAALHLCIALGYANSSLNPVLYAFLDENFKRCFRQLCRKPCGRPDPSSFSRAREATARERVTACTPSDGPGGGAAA
# HTR5A inv ag = inverse agonist of human HTR5A in OPRM1-OPRD1 counter-screen. P47898. HTR5A cell line, luminescence, inverse agonism. inhibition, % at 9.3 µM. 0.083% of 340,000 active. AID 504634; in the data active = inhibition mostly above about 23%, no sharp cut-off; inactive = mostly below about 18%;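 also: 0% = cells with DMSO and 100% = no-cell wells with DMSO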
# MOR-DOR ag = agonists of human mu-delta opioid receptor heterodimerization; AID 504326; cells, OPRM1-OPRD1 heterodimerization, luminescence; 0.3% of 340,000 active; activation, % at 9.3 µM; P35372+P41143; in the data active = activation above about 18%;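 also: 0% = vehicle-treated cells and 100% = reference agonist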
# * = called active by the depositor. Shown are actives, neighbours in structure and some others; about 1.1% of the full set was active somewhere.
SMILES,HTR5A ag,MOR-DOR inv ag,HTR5A inv ag,MOR-DOR ag
Cc1ccc(Cl)cc1NC(=O)c1cnn2c1NC(c1ccco1)CC2C(F)(F)F (stereo not drawn),0.5,-36.5,-27.9,7.0
CCCn1ncc(CN2CCC(Cc3cccc(F)c3)(C(=O)OCC)CC2)c1C,0.6,-14.0,-2.2,2.7
CC(C)CN(C(=O)COC(=O)CNC(=O)c1sc2ccccc2c1Cl)C1CCS(=O)(=O)C1 (stereo not drawn),-2.5,6.7,6.2,-1.3
Cc1ccc(C)c(N2CCN(C(=O)Nc3ccc4c(c3)N(C)C(=O)CS4)CC2)c1,-0.1,-20.0,0.3,3.1
CCOCCCNC(=O)CS(=O)(=O)Cc1nc(-c2cccc(OC)c2)oc1C,-8.4,-3.1,20.1,0.7
O=C(COc1ccc2oc(-c3ccccc3)cc(=O)c2c1)Nc1ccccc1,12.2*,2.8,-17.5,-0.4
Cc1ccc2cc(NC(=O)c3ccccc3)ccc2n1,9.4*,-0.4,-33.7,0.1
CCOCc1nnc(NC(=O)c2cc(OC)c(OC)cc2[N+](=O)[O-])s1,12.1*,-3.4,3.3,0.7
COc1cc(/C=N/N=C2/C(=O)Nc3ccccc32)cc(OC)c1O,-4.6,0.8,32.9,-0.1
Cc1ccc(-c2ccc(/C=C(\C#N)C(N)=S)n2C)cc1,-2.0,22.2,-2.8,-4.5
Cn1c(=NC(=O)CCl)sc2ccccc21,56.6*,-273.8,-78.0,46.9*
O=C1Nc2ccccc2C1=Nc1ccc(Cl)cc1,-3.9,64.1*,13.8,-14.2
O=C(NCCNc1ccc([N+](=O)[O-])cc1C(F)(F)F)c1ccccc1,0.2,-3.8,9.7,0.6
Cc1ccc(NC(=S)NNC(=O)Nc2ccccc2)cc1,-11.4,33.7*,29.4*,-5.8
O=c1[nH]cnc2c1c(-c1ccccc1)cn2-c1cccc(Cl)c1,10.0*,-28.0,-20.8,5.4
O=C(NCc1nc2ccccc2[nH]1)C1=C[C@H](c2coc3ccccc3c2=O)C[C@H](OCCCCO)O1,10.6,-23.6,-24.8,4.2
O=C(COC(=O)/C=C/c1cccc(C(F)(F)F)c1)NCc1cccs1,7.1,-13.4,-17.8,3.4
COC(C(=O)Nc1ccnn1C1CCN(C(=O)c2ccc(C)cc2)CC1)c1ccccc1 (stereo not drawn),2.7,11.4,-8.7,-2.1
O=C(NC(c1ccccc1)c1c(O)ccc2ccccc12)c1ccccc1Cl (stereo not drawn),11.3*,-55.3,0.9,9.9
O=C(CSc1ncn[nH]1)Nc1ccc2c(c1)CCC2,12.0*,1.8,-41.7,-0.3
COc1ccccc1C(=O)OCC(=O)NC(C)CCc1ccccc1 (stereo not drawn),12.9*,19.4,-45.5,-4.3
C[C@]1(CO)CCC[C@@]2(C)C1CC[C@@H](CO)[C@@H]2CCc1ccoc1 (stereo partly drawn),9.8*,-0.9,-37.8,0.2
CCOc1ccc(S(=O)(=O)NC(C)C(=O)NCc2cccnc2)cc1 (stereo not drawn),-2.0,11.8,5.3,-2.2
CCCC(=O)OCCNc1cc(Sc2nccn2C)c2nonc2c1[N+](=O)[O-],-7.8,40.2*,-18.3,-7.3
CCC(CC)C(=O)c1c[nH]c(C(=O)NCc2ccccc2OC)c1,2.4,1.4,-9.4,-0.2
SMILES,HTR5A ag,MOR-DOR inv ag,HTR5A inv ag,MOR-DOR ag
CCCC1(C(=O)O)NC(c2ccccc2O)C2C(=O)N(c3cccc(Cl)c3)C(=O)C21 (stereo not drawn),13.9*,15.6,-41.5,-3.1
CCc1ccc(C(=O)NNc2cc(Cl)cc(Cl)c2)cc1,-0.8,-16.2,-8.0,3.2
O=C(NCC1(c2ccccc2)CCCC1)C(=O)NCC1(c2ccccc2)CCCC1,9.9*,-2.8,9.1,0.6
Cc1cc(C)c(C(=O)CN2C(=O)C(=O)N(C3CCCC3)C2=O)cc1C,3.2,4.9,-10.3,-1.3
O=C(O)C1CC=CCC1C(=O)NCCc1cccc(Cl)c1 (stereo not drawn),12.8*,0.4,-19.1,-0.1
O=C1Nc2ccccc2C1=Nc1ccc(Br)cc1,-5.5,54.7*,20.7,-10.9
Cc1cccc(-c2noc(CCCC(=O)N3CCOCC3)n2)c1,9.8*,13.1,-2.1,-2.3
CCOC1Cc2ccccc2N(C(N)=O)c2ccccc21 (stereo not drawn),1.3,-6.1,-8.8,1.1
CCN(C(=O)COC(=O)c1ccc2ccccc2n1)c1c(N)n(Cc2ccccc2)c(=O)[nH]c1=O,-0.2,-19.0,0.5,2.8
COc1cccc(C(=O)O/N=C(\N)c2ccc([N+](=O)[O-])cc2)c1OC,13.1*,-77.6,-16.1,13.8
COc1ccccc1-c1cn[nH]c1-c1ccc(OCc2ccccc2)cc1O,12.1*,-58.1,-38.0,11.0
CC(C)c1cc(C(=O)NNC(=S)NCc2ccco2)c(O)c(C(C)C)c1,10.0*,-73.9,-26.3,14.5
CCCCOc1ccc(C2(C)CC(=O)NC2=O)cc1 (stereo not drawn),11.5*,7.4,-17.9,-1.8
COc1ccc(C=NNc2nc3ccccc3s2)cc1,-0.1,-10.2,0.3,2.1
CSc1ccc(/C=C/C(=O)OCC(=O)c2ccc[nH]2)cc1,13.1*,-4.7,12.9,1.3
O=C(COc1ccc(Cl)cc1Br)Nc1cccc(S(=O)(=O)N2CCCC2)c1,13.7*,-16.6,-7.5,4.2
COc1ccc(C2c3c(-c4ccccc4O)n[nH]c3C(=O)N2Cc2ccco2)cc1OC (stereo not drawn),-5.3,6.6,16.6,-1.2
CCCn1c(NCc2ccco2)nc2c1c(=O)n(C)c(=O)n2C,2.4,8.8,-5.7,-2.1
COc1ccc(C2/C(=C(\O)c3ccc4c(c3)OCCO4)C(=O)C(=O)N2CCCn2ccnc2)cc1 (stereo not drawn),11.2*,16.7,-1.8,-3.3
COc1ccc(-c2sc3ccc(N4CCOCC4)cc3c2C#CCO)cc1,3.4,-26.0,5.5,4.5
Cc1ccc(S(C)(=O)=O)cc1C(=O)Nc1ccc(S(=O)(=O)Nc2nccs2)cc1,0.0,13.8,-15.1,-3.5
CN(C(=O)COC(=O)C1CSC2(C)CCC(=O)N12)c1ccccc1 (stereo not drawn),4.1,-2.1,13.7,0.3
C=CCN1C=C2C(=O)C(C)(OC(=O)C3CCCC3)C(=O)C(c3ccccc3)=C2C=C1CCCC(=O)OC (stereo not drawn),12.2*,-32.5,22.4,5.9
Cn1c(SCc2cccc(F)c2)nnc1-c1ccncc1,2.4,12.4,-9.4,-2.6
COC(=O)CCCC1=CC2=CC(=O)C(C)(OC(=O)c3cccs3)C(=O)C2=CN1CCCCO (stereo not drawn),12.3*,-19.9,-22.9,3.6
COc1ccc(N2CCN(CCNC(=O)Nc3ccc(C)c(Cl)c3)CC2)cc1,1.4,-6.8,-5.0,1.5
O=C(NCc1nnc(SCC(=O)N2CCCCCC2)o1)c1ccco1,11.3*,6.3,-22.3,-1.1
CC1CCN(S(=O)(=O)c2ccc(NC(=O)Cn3nnc(-c4ccccc4)n3)cc2)CC1,16.4*,-167.6,-41.7,31.5*

# Bioassay records: PubChem BioAssay, The Scripps Research Institute Molecular Screening Center
